Rows were chosen to be rich in hits. Some 1.6% of all compounds tested hit in one or more screens of this group.
KCNQ2 enhance: potentiators of rat KCNQ2 potassium channel | CHO-K1 KCNQ2, FluxOR thallium flux fluorescence; hits give high values | 310,000 tested, 0.54% active | AID 2239, 2010 | B-score at 10 µM;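 active = fluorescence ratio B-score at least 3 SD of library B-scores, with initial fluorescence B-score within 3 of them, cut at about 5.3 in these data; same plate scores as AID 2156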;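 note: B-score of peak minus minimum over baseline fluorescence ratio after K+ and Tl+ stimulus; positive B-score means potentiation of KCNQ2 with more thallium influx and brighter signal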
Target sequence (O88943 whole entry, looked up): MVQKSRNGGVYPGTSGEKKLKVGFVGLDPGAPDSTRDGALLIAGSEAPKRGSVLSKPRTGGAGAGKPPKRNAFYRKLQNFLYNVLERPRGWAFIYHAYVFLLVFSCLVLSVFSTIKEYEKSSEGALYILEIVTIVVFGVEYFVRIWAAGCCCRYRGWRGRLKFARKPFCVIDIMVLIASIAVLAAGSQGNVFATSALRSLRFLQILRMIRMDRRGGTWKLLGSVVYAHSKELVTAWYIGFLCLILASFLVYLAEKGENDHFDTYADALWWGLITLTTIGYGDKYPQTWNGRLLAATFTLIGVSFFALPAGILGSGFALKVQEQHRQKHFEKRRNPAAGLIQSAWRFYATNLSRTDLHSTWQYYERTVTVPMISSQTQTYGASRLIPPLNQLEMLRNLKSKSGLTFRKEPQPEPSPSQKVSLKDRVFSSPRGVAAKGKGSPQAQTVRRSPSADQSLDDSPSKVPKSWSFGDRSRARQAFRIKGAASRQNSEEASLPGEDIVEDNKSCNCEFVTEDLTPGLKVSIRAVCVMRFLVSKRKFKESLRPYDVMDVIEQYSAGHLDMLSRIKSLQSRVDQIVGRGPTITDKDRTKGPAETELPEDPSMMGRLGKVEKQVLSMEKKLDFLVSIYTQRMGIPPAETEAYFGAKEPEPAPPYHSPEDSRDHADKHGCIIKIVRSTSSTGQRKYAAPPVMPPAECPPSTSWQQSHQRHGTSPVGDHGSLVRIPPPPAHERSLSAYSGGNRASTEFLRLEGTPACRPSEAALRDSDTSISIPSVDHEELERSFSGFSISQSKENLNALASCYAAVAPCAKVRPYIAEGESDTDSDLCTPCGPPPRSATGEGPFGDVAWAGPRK
KCNQ2 inh: rat KCNQ2 potassium channel inhibitors, primary screen, cell-based, CHO-K1, FluxOR thallium flux, B-score. 310,000 tested, 1.1% active. 20 min; hits give low values. B-score at 10 µM. Potassium voltage-gated channel subfamily KQT member 2 (Rattus norvegicus), O88943;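 active = fluorescence ratio B-score at most minus 3 library SDs, with starting brightness B-score within 2 library SDs, cut at about -5.5 in these data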
* marks the source's active call; other numbers are inactive results; i = inactive; x = not tested or not shown.

SMILES	KCNQ2 enhance	KCNQ2 inh
CC(=O)Nc1ccc(NC(=O)c2nc(S(=O)(=O)Cc3ccccc3)ncc2Cl)cc1	x	i
O=C(NCCc1ccc(Cl)cc1)C1COc2ccccc2O1 (stereo not drawn)	-6.03	-6.03*
COCCN1C(=O)/C(=C/c2ccc(OCc3ccc(C(=O)O)cc3)c(OC)c2)SC1=Nc1ccccc1	-6.08	-6.08*
O=C1CN(S(=O)(=O)c2cccc(C(=O)O)c2)c2ccccc2N1	0.01	i
COc1ccccc1CC(=O)c1ccc(OCc2ccccc2)cc1	x	i
CC(C)c1ccc(NC(=O)CCCN2C(=S)NC(C)(C)CC2C)cc1 (stereo not drawn)	x	i
COc1ccc(CCNC(=O)CCNC(=O)N2CC(=O)Nc3ccccc32)cc1OC	0.75	i
CCc1nc(N2CCN(C(=S)NCCCOC)CC2)c2c3c(sc2n1)CCCC3	x	i
COc1c(O)cccc1[C@H](O)C1CCN(CCc2ccc(F)cc2)CC1	0.33	i
Clc1ccc(Cc2nnc(-c3ccccc3Br)o2)cc1	-5.89	-5.89*
CC(NC(=O)/C(=C/c1ccc2c(c1)OCO2)NC(=O)c1cccc([N+](=O)[O-])c1)C(=O)O (stereo not drawn)	0.77	i
O=C(NC(=S)Nc1cccc(Cl)c1N1CCCCC1)c1cccs1	2.16	i
O=C(NC1CCC(C(=O)O)CC1)OCc1ccccc1 (stereo not drawn)	0.05	i
CCN(CC)C(=S)SCC(=O)NC12CC3CC(CC(C3)C1)C2	8.78*	i
CC1CCCN(c2ccc(C(=O)NCc3ccc4c(c3)OCO4)cc2[N+](=O)[O-])C1 (stereo not drawn)	8.28*	i
CCOC(=O)c1sc2nccc(N(C)C)c2c1N=CNOCc1c(F)cccc1Cl	-6.23	-6.23*
CC(=O)N1CCn2c3c(c4cc(C)ccc42)CCCC31 (stereo not drawn)	0.68	i
CC(=O)Nc1ccc(OCC(O)Cn2cncn2)cc1 (stereo not drawn)	0.01	i
O=C(COC(=O)c1ccc([N+](=O)[O-])o1)Nc1cccc(S(=O)(=O)N2CCCCC2)c1	0.25	i
O=C(NCc1cccc(Cl)c1)C1CCC(=O)N(CCCN2CCCC2=O)C1 (stereo not drawn)	0.09	i
Cc1ccc(-c2nn(-c3ccccc3)cc2NC(=O)c2ccccc2)cc1	-5.71	-5.71*
CCn1cc(C(=O)N[C@H](C(=O)NCCN2CCOCC2)C(C)C)c(=O)c2cc3c(cc21)OCO3	0.38	i
CCOC(=O)C1=C(C)NC(=O)NC1c1cn(-c2ccccc2)nc1-c1cccs1 (stereo not drawn)	x	i
CCCN1C(=O)/C(=C/c2ccc(C)o2)SC1=Nc1ccc(OC)cc1	x	i
NC(=O)c1ccc(Cc2ncc(C(F)(F)F)cc2Cl)s1	x	i
SMILES	KCNQ2 enhance	KCNQ2 inh
c1ccc2c(c1)nc(NCc1ccc3c(c1)OCO3)n2CCN1CCOCC1	x	i
Cc1ccc(OCCCSc2ncccn2)cc1C	x	i
CC(NC(=O)c1ccc(Br)cc1)c1ccccc1 (stereo not drawn)	2.61	i
CCOC1=C/C(=C/c2c(N)n3nc(-c4ccccc4)sc3nc2=O)C=CC1=O	-6.88	-6.88*
COc1ccc(C2CC(c3ccccc3)=NN2C(=O)c2ccc(F)cc2)cc1 (stereo not drawn)	0.66	i
COc1ccccc1C(=O)NN(C)C1=NS(=O)(=O)c2ccccc21	0.06	i
NC(=O)c1ccccc1NC(=O)CC12CC3CC(CC(Br)(C3)C1)C2	1.1	i
COc1ccc(NC(=O)CN(C)C(=O)c2cc(-c3ccc(OC)cc3)nc3ccccc23)cc1	0.28	i
COc1ccc(/C=C(\NC(=O)c2ccc(Cl)cc2)C(=O)NCC2CCCO2)cc1OC (stereo not drawn)	0.03	i
COc1ccccc1CNC(=S)NCCc1ccccc1	x	i
O=S(=O)(O)c1ccc(N=Nc2ccccc2)cc1	0.12	i
O=C(O)c1cccc(-n2nnnc2SCc2ccccn2)c1	x	i
CCCCN(C)CC(O)Cn1cc(/C=C/C(=O)c2ccc(OCC)cc2)c2ccccc21 (stereo not drawn)	-6.74	-6.74*
C=CCOc1ccc(/C=C2/C(=N)N3N=C(CC(=O)N4CCCC4)SC3=NC2=O)cc1OC	0.31	i
O=C1c2ccccc2C(=O)N1CCCCN(C(=O)c1ccc(Cl)s1)c1ccc(Cl)cc1	-5.61	-5.61*
COc1cc(OC)c(N(C)S(=O)(=O)c2cccc(C(=O)OCC(=O)c3c[nH]c4ccccc34)c2)cc1Cl	6.3*	i
COc1ccc(C)cc1NC(=O)c1cc(S(=O)(=O)N2CCOCC2)cn1C	x	i
O=C(NCCCN1CCOCC1)/C(=C/c1ccco1)NC(=O)c1ccccc1	x	i
Cc1ccc(C)c2nc(SCC(=O)N3CCCc4ccccc43)c(C#N)cc12	-7.74	-7.74*
O=C(CNC(=O)N1CC(=O)Nc2ccccc21)NCc1cccc(Cl)c1	x	i
COc1ccc(Nc2nc(N3CCN(S(C)(=O)=O)CC3)nc3ccccc23)c(OC)c1	x	i
COc1ccccc1NC(=O)c1sc2ncn(Cc3ccccc3C)c(=O)c2c1C	-5.85	-5.85*
COC(=O)N(NC(=O)C(O)(c1ccccc1)c1ccccc1)c1ccc(C)cc1	-5.91	-5.91*
CCSc1nc(C2CC2)cc(-c2cccs2)c1C#N	x	i
Cc1ccc(N2C(=O)[C@@H]3[C@H](C2=O)C2c4ccccc4C=CN2[C@@H]3C(=O)c2ccco2)c(C)c1 (stereo partly drawn)	-6.39	-6.39*
SMILES	KCNQ2 enhance	KCNQ2 inh
Cc1cccc(NC(=O)COc2coc(CN3CCN(c4ccccc4)CC3)cc2=O)c1C	x	i
O=[N+]([O-])c1ccc(Nc2nc(N/N=C\c3ccc4c(c3)OCO4)nc(N3CCCCC3)n2)cc1	-5.75	-5.75*
N#CCSc1nc2scc(-c3cccs3)c2c(=O)n1CCc1ccccc1	-7.02	-7.02*
COc1ccc(Nc2cc(C(=O)N3CCc4ccccc4C3)c3ccccc3n2)c(OC)c1	-7.96	-7.96*
COCn1c(-c2ccc(OC)c(OC)c2)nc2ccccc21	x	i
O=C(CNCc1ccc(Cl)cc1)Nc1ccc(C(=O)N2CCCCCC2)cc1	x	i
Cc1ccc(C(=O)NC(C)C2CC3CCC2C3)c(C)c1 (stereo not drawn)	-7.72	-7.72*
COc1cccc(OCC(O)CN2CCN(c3ccccn3)CC2)c1 (stereo not drawn)	0.33	i
CC1(C)CC(=O)C(C2C3=C(CC(C)(C)CC3=O)Oc3c(Br)cc(Br)cc32)=C(O)C1 (stereo not drawn)	x	i
CC(C)(C)n1nnnc1C(c1cccnc1)N(Cc1ccccc1)Cc1ccco1 (stereo not drawn)	x	i
Cc1cc(C)n(CCC(=O)N2CCCC(N3CCN(c4cccc(Cl)c4)CC3)C2)n1 (stereo not drawn)	x	i
NC(=O)c1cc(S(=O)(=O)N2CCc3ccccc3C2)cs1	0.57	i
Cc1ccc(O)c(C2=Nc3ccccc3N=C(c3cccs3)C2)c1	-5.59	-5.59*
Cc1ccccc1CSCCNC(=O)CSCc1ccc([N+](=O)[O-])cc1	-6.42	-6.42*
COc1cccc(OCc2cc(C(=O)NCCN3CCCCC3CO)no2)c1 (stereo not drawn)	0.27	i
CC(C)(C)SCCNC(=O)COc1ccc(Cl)cc1	x	i
CC(Oc1ccc(Br)cc1)c1nc2c3ccccc3nc(=S)n2[nH]1 (stereo not drawn)	5.42*	i
CC(=O)c1ccc(NC(=O)C(C)OC(=O)c2cccc(-n3cnnn3)c2)cc1 (stereo not drawn)	0.27	i
COc1ccc(C(=O)Nc2cccc(C)c2)cc1S(=O)(=O)N1CCOCC1	0.04	i

Screens (PubChem BioAssay)
